# Reference: the supplement of paper PMC4466140
# B1: unnamed (peptide)
# chain: STKKPRPPVKSKPKH
# B2: unnamed (peptide)
# chain: TSFKGRPKPPKTLKH
# B3: unnamed (peptide)
# chain: SNRRPVPRRPSQPLN
# Target: AgAbp1
# Experiment: SPOT peptide array binding signal intensity (averaged, normalized) (arbitrary units (background-subtracted, floor 0; scale differs between SH3 domains)); higher = stronger binding of the SH3 domain to the peptide
# In short: (§1)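 The binding signal is the normalized, background-subtracted spot intensity averaged over replicates; its arbitrary units differ between domains. It was obtained by incubating 10 μg/ml GST-fused SH3 domains from four yeast species overnight at 4°C in TBS-based blocking buffer on cellulose membranes with synthetic 15-mer peptides, cysteines replaced by serines, then detecting with anti-GST antibody, HRP anti-mouse secondary and luminol.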
row,Binder,SPOT peptide array binding signal intensity
1,B1,553
2,B3,587

# Target: AgBbc1
# Experiment: as above
# In short: as §1
row,Binder,SPOT peptide array binding signal intensity
1,B1,104
2,B3,790

# Target: AgBem1-D1
# Experiment: as above
# In short: as §1
row,Binder,SPOT peptide array binding signal intensity
1,B1,1
2,B3,12

# Target: AgBzz1-D1
# Experiment: as above
# In short: as §1
row,Binder,SPOT peptide array binding signal intensity
1,B1,72
2,B3,157

# Target: AgBzz1-D2
# Experiment: as above
# In short: as §1
row,Binder,SPOT peptide array binding signal intensity
1,B1,38
2,B3,61.8

# Target: AgCyk3
# Experiment: as above
# In short: as §1
row,Binder,SPOT peptide array binding signal intensity
1,B1,≤ 0
2,B3,7.5

# Target: AgFus1
# Experiment: as above
# In short: as §1
row,Binder,SPOT peptide array binding signal intensity
1,B1,9
2,B3,27

# Target: AgHof1
# Experiment: as above
# In short: as §1
row,Binder,SPOT peptide array binding signal intensity
1,B1,1.25
2,B3,9

# Target: AgHse1
# Experiment: as above
# In short: as §1
row,Binder,SPOT peptide array binding signal intensity
1,B1,71.5
2,B3,18.2

# Target: AgLsb1
# Experiment: as above
# In short: as §1
row,Binder,SPOT peptide array binding signal intensity
1,B1,≤ 0
2,B3,23.5

# Target: AgLsb4
# Experiment: as above
# In short: as §1
row,Binder,SPOT peptide array binding signal intensity
1,B1,4
2,B3,3680

# Target: AgMyo5
# Experiment: as above
# In short: as §1
row,Binder,SPOT peptide array binding signal intensity
1,B1,3.25
2,B3,0.25

# Target: AgNbp2
# Experiment: as above
# In short: as §1
row,Binder,SPOT peptide array binding signal intensity
1,B1,9
2,B3,1230

# Target: AgRvs167
# Experiment: as above
# In short: as §1
row,Binder,SPOT peptide array binding signal intensity
1,B1,1.83
2,B3,64.1

# Target: AgSho1
# Experiment: as above
# In short: as §1
row,Binder,SPOT peptide array binding signal intensity
1,B1,23
2,B3,5.75

# Target: AgSla1-D1-D2
# Experiment: as above
# In short: as §1
row,Binder,SPOT peptide array binding signal intensity
1,B1,7
2,B3,≤ 0

# Target: AgSla1-D3
# Experiment: as above
# In short: as §1
row,Binder,SPOT peptide array binding signal intensity
1,B1,≤ 0
2,B3,3

# Target: CaAbp1-D1
# Experiment: as above
# In short: as §1
row,Binder,SPOT peptide array binding signal intensity
1,B1,1410
2,B3,328

# Target: CaAbp1-D2
# Experiment: as above
# In short: as §1
row,Binder,SPOT peptide array binding signal intensity
1,B1,1100
2,B3,574

# Target: CaBbc1
# Experiment: as above
# In short: as §1
row,Binder,SPOT peptide array binding signal intensity
1,B1,292
2,B3,1250

# Target: CaBem1-D1
# Experiment: as above
# In short: as §1
row,Binder,SPOT peptide array binding signal intensity
1,B1,4
2,B3,135

# Target: CaBzz1-D1
# Experiment: as above
# In short: as §1
row,Binder,SPOT peptide array binding signal intensity
1,B1,104
2,B3,380

# Target: CaBzz1-D2
# Experiment: as above
# In short: as §1
row,Binder,SPOT peptide array binding signal intensity
1,B1,104
2,B3,153

# Target: CaCyk3
# Experiment: as above
# In short: as §1
row,Binder,SPOT peptide array binding signal intensity
1,B1,2
2,B3,464

# Target: CaFus1
# Experiment: as above
# In short: as §1
row,Binder,SPOT peptide array binding signal intensity
1,B1,29
2,B3,111

# Target: CaHof1
# Experiment: as above
# In short: as §1
row,Binder,SPOT peptide array binding signal intensity
1,B1,1.25
2,B3,≤ 0

# Target: CaHse1
# Experiment: as above
# In short: as §1
row,Binder,SPOT peptide array binding signal intensity
1,B1,≤ 0
2,B3,20.5

# Target: CaLsb1
# Experiment: as above
# In short: as §1
row,Binder,SPOT peptide array binding signal intensity
1,B1,0.5
2,B3,2

# Target: CaLsb4
# Experiment: as above
# In short: as §1
row,Binder,SPOT peptide array binding signal intensity
1,B1,≤ 0
2,B3,4120

# Target: CaMyo5
# Experiment: as above
# In short: as §1
row,Binder,SPOT peptide array binding signal intensity
1,B1,2.5
2,B3,2.75

# Target: CaNbp2
# Experiment: as above
# In short: as §1
row,Binder,SPOT peptide array binding signal intensity
1,B1,21
2,B2,12
3,B3,1960

# Target: CaRvs167
# Experiment: as above
# In short: as §1
row,Binder,SPOT peptide array binding signal intensity
1,B1,0.333
2,B2,0.833
3,B3,303

# Target: CaRvs167-3
# Experiment: as above
# In short: as §1
row,Binder,SPOT peptide array binding signal intensity
1,B1,6.25
2,B2,1.5
3,B3,3.5

# Target: CaSho1
# Experiment: as above
# In short: as §1
row,Binder,SPOT peptide array binding signal intensity
1,B1,19.5
2,B2,0.5
3,B3,≤ 0

# Target: CaSla1-D1-D2
# Experiment: as above
# In short: as §1
row,Binder,SPOT peptide array binding signal intensity
1,B1,318
2,B2,196
3,B3,1570

# Target: CaSla1-D3
# Experiment: as above
# In short: as §1
row,Binder,SPOT peptide array binding signal intensity
1,B1,≤ 0
2,B2,≤ 0
3,B3,14.2

# Target: ScAbp1
# Experiment: as above
# In short: as §1
row,Binder,SPOT peptide array binding signal intensity
1,B1,2130
2,B2,556
3,B3,306

# Target: ScBbc1
# Experiment: as above
# In short: as §1
row,Binder,SPOT peptide array binding signal intensity
1,B1,5.5
2,B2,≤ 0
3,B3,478

# Target: ScBem1-D1
# Experiment: as above
# In short: as §1
row,Binder,SPOT peptide array binding signal intensity
1,B1,14
2,B2,6.5
3,B3,22

# Target: ScBzz1-D1
# Experiment: as above
# In short: as §1
row,Binder,SPOT peptide array binding signal intensity
1,B1,4.5
2,B2,26
3,B3,11.5

# Target: ScBzz1-D2
# Experiment: as above
# In short: as §1
row,Binder,SPOT peptide array binding signal intensity
1,B1,13
2,B2,18
3,B3,36.5

# Target: ScCyk3
# Experiment: as above
# In short: as §1
row,Binder,SPOT peptide array binding signal intensity
1,B1,≤ 0
2,B2,≤ 0
3,B3,17

# Target: ScFus1
# Experiment: as above
# In short: as §1
row,Binder,SPOT peptide array binding signal intensity
1,B1,≤ 0
2,B2,≤ 0
3,B3,56.8

# Target: ScHof1
# Experiment: as above
# In short: as §1
row,Binder,SPOT peptide array binding signal intensity
1,B1,≤ 0
2,B2,8.5
3,B3,≤ 0

# Target: ScHse1
# Experiment: as above
# In short: as §1
row,Binder,SPOT peptide array binding signal intensity
1,B1,110
2,B2,542
3,B3,639

# Target: ScLsb1
# Experiment: as above
# In short: as §1
row,Binder,SPOT peptide array binding signal intensity
1,B1,0.5
2,B2,4.75
3,B3,425

# Target: ScLsb2
# Experiment: as above
# In short: as §1
row,Binder,SPOT peptide array binding signal intensity
1,B1,3
2,B2,≤ 0
3,B3,8.5

# Target: ScLsb3
# Experiment: as above
# In short: as §1
row,Binder,SPOT peptide array binding signal intensity
1,B1,153
2,B2,≤ 0
3,B3,6520

# Target: ScLsb4
# Experiment: as above
# In short: as §1
row,Binder,SPOT peptide array binding signal intensity
1,B1,1
2,B2,≤ 0
3,B3,1140

# Target: ScMyo3
# Experiment: as above
# In short: as §1
row,Binder,SPOT peptide array binding signal intensity
1,B1,5.5
2,B2,3
3,B3,4.75

# Target: ScMyo5
# Experiment: as above
# In short: as §1
row,Binder,SPOT peptide array binding signal intensity
1,B1,≤ 0
2,B2,≤ 0
3,B3,2.75

# Target: ScNbp2
# Experiment: as above
# In short: as §1
row,Binder,SPOT peptide array binding signal intensity
1,B1,22
2,B2,7
3,B3,2500

# Target: ScPex13
# Experiment: as above
# In short: as §1
row,Binder,SPOT peptide array binding signal intensity
1,B1,≤ 0
2,B2,1.5
3,B3,377

# Target: ScRvs167
# Experiment: as above
# In short: as §1
row,Binder,SPOT peptide array binding signal intensity
1,B1,≤ 0
2,B2,≤ 0
3,B3,2630

# Target: ScSho1
# Experiment: as above
# In short: as §1
row,Binder,SPOT peptide array binding signal intensity
1,B1,269
2,B2,71
3,B3,83

# Target: ScSla1-D1-D2
# Experiment: as above
# In short: as §1
row,Binder,SPOT peptide array binding signal intensity
1,B1,34.5
2,B2,63.5
3,B3,2640

# Target: ScSla1-D3
# Experiment: as above
# In short: as §1
row,Binder,SPOT peptide array binding signal intensity
1,B1,16.8
2,B2,7
3,B3,66.1

# Target: SpAbp1-D1
# Experiment: as above
# In short: as §1
row,Binder,SPOT peptide array binding signal intensity
1,B1,193
2,B2,174
3,B3,352

# Target: SpBbc1
# Experiment: as above
# In short: as §1
row,Binder,SPOT peptide array binding signal intensity
1,B1,8
2,B2,0.5
3,B3,472

# Target: SpBzz1-D1
# Experiment: as above
# In short: as §1
row,Binder,SPOT peptide array binding signal intensity
1,B1,47
2,B2,207
3,B3,500

# Target: SpBzz1-D2
# Experiment: as above
# In short: as §1
row,Binder,SPOT peptide array binding signal intensity
1,B1,2
2,B2,≤ 0
3,B3,0.75

# Target: SpCyk3
# Experiment: as above
# In short: as §1
row,Binder,SPOT peptide array binding signal intensity
1,B1,≤ 0
2,B2,≤ 0
3,B3,6

# Target: SpHof1
# Experiment: as above
# In short: as §1
row,Binder,SPOT peptide array binding signal intensity
1,B1,11.8
2,B2,27
3,B3,245

# Target: SpHof1-2
# Experiment: as above
# In short: as §1
row,Binder,SPOT peptide array binding signal intensity
1,B1,3.5
2,B2,≤ 0
3,B3,204

# Target: SpHof1-3
# Experiment: as above
# In short: as §1
row,Binder,SPOT peptide array binding signal intensity
1,B1,274
2,B2,183
3,B3,302

# Target: SpHse1
# Experiment: as above
# In short: as §1
row,Binder,SPOT peptide array binding signal intensity
1,B1,44.5
2,B2,79
3,B3,91.5

# Target: SpLsb1
# Experiment: as above
# In short: as §1
row,Binder,SPOT peptide array binding signal intensity
1,B1,383
2,B2,2.5
3,B3,96

# Target: SpLsb4
# Experiment: as above
# In short: as §1
row,Binder,SPOT peptide array binding signal intensity
1,B1,30
2,B2,12.5
3,B3,2870

# Target: SpMyo1
# Experiment: as above
# In short: as §1
row,Binder,SPOT peptide array binding signal intensity
1,B1,≤ 0
2,B2,≤ 0
3,B3,73.1

# Target: SpNbp2
# Experiment: as above
# In short: as §1
row,Binder,SPOT peptide array binding signal intensity
1,B1,≤ 0
2,B2,22
3,B3,21.5

# Target: SpPex13
# Experiment: as above
# In short: as §1
row,Binder,SPOT peptide array binding signal intensity
1,B1,≤ 0
2,B2,≤ 0
3,B3,4

# Target: SpRvs167
# Experiment: as above
# In short: as §1
row,Binder,SPOT peptide array binding signal intensity
1,B1,≤ 0
2,B2,2
3,B3,1830

# Target: SpSla1-D1-D2
# Experiment: as above
# In short: as §1
row,Binder,SPOT peptide array binding signal intensity
1,B1,8
2,B2,3
3,B3,21

# Target: SpSla1-D3
# Experiment: as above
# In short: as §1
row,Binder,SPOT peptide array binding signal intensity
1,B1,≤ 0
2,B2,2
3,B3,0.5
